# Source: PubChem BioAssay (NCATS)
# Records with an inconclusive call do not appear. Entries that show only a call come without a potency. Unmarked numbers belong to inactive results. Calls of active or inactive are those of the source. The call rests on the fitted dose curve; in most records, active means well fitted curve in the direction sought with a large enough effect; inconclusive means small, poorly fitted or top-dose-only effect, or another doubt; inactive means no such curve, though single readings can be large; an effect the other way counts as inactive or inconclusive.
# Experiments:
# C33A = assay: Primary qHTS to identify gynecologic anti-cancer compounds using libraries of approved drugs and bioactive compounds (AID 1345084); conditions: Gynecologic cancer cell panel viability, ATPlite luminescence, 48 h; series mostly up to 57.5 µM; further: nearly all actives have a fitted effect of over 55% in size
# How it was run: (§1)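 Cells, 1,000 per well, plated 16 h, then exposed 48 h at 37 C to compounds. Viability by ATPlite luminescence after 15 min at room temperature.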
# CAOV3 = assay: as above; conditions: Gynecologic cancer cell panel viability, ATPlite luminescence, 48 h; series mostly up to 57.5 µM
# How it was run: as §1
# CASKI = assay: as above; conditions: Gynecologic cancer cell panel viability, ATPlite luminescence, 48 h; series mostly up to 57.5 µM
# How it was run: as §1
# Es-2 = assay: as above; conditions: Gynecologic cancer cell panel viability, ATPlite luminescence, 48 h; series mostly up to 57.5 µM
# How it was run: as §1
# HeLa = assay: as above; conditions: Gynecologic cancer cell panel viability, ATPlite luminescence, 48 h; series mostly up to 57.5 µM
# How it was run: as §1
# Hek293T = assay: as above; conditions: Gynecologic cancer cell panel viability, ATPlite luminescence, 48 h, control line for the selectivity index; series mostly up to 57.5 µM
# How it was run: as §1
# JEG-3 = assay: as above; conditions: Gynecologic cancer cell panel viability, ATPlite luminescence, 48 h; series mostly up to 57.5 µM
# How it was run: as §1
# OV90 = assay: as above; conditions: Gynecologic cancer cell panel viability, ATPlite luminescence, 48 h; series mostly up to 57.5 µM
# How it was run: as §1
# PA-1 = assay: as above; conditions: Gynecologic cancer cell panel viability, ATPlite luminescence, 48 h; series mostly up to 57.5 µM
# How it was run: as §1
# SKOV3 = assay: as above; conditions: Gynecologic cancer cell panel viability, ATPlite luminescence, 48 h; series mostly up to 57.5 µM
# How it was run: as §1
# Tov-21-G = assay: as above; conditions: Gynecologic cancer cell panel viability, ATPlite luminescence, 48 h; series mostly up to 57.5 µM
# How it was run: as §1
# Tov112D = assay: as above; conditions: Gynecologic cancer cell panel viability, ATPlite luminescence, 48 h; series mostly up to 57.5 µM
# How it was run: as §1
# [1] = Drug repurposing screens with cells derived from glioblastoma tumor samples (AID 1345199); conditions: GBM patient neurospheres viability, ATP luminescence, 48 h; further: nearly all actives have a fitted effect of over 40% in size; further: potency means the concentration at half of the fitted maximal effect
# How it was run: (§2)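 Four patient lines of CD133+ GBM neurospheres were screened at several concentrations; hits were retested in those lines plus three slower-growing GBM lines, using 48-hour treatment and ATP-based viability.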
# astro = assay: as above; conditions: viability, ATP luminescence, 48 h; series mostly up to 45.9 µM
# How it was run: as §2
# [2] = at 45.9 µM (top of the series), tumour line B
# [3] = at 45.9 µM (top of the series), tumour line D
# [4] = at 46 µM (top of the series), tumour line A
# [5] = at 46.1 µM (top of the series), tumour line C
# [6] = at 20 µM (top of the series), tumour line C
# [7] = at 21.2 µM (top of the series), tumour line B
# [8] = at 21.2 µM (top of the series), tumour line D
# [9] = at 21.3 µM (top of the series), tumour line A
structure (smiles),measurement,setting,value
O=C(NCCCN1CCOCC1)c1ccc(Cl)cc1,outcome,C33A,inactive
same,outcome,CAOV3,inactive
same,outcome,CASKI,inactive
same,outcome,Es-2,inactive
same,outcome,HeLa,inactive
same,outcome,Hek293T,inactive
same,outcome,JEG-3,inactive
same,Potency,OV90,inactive
same,outcome,PA-1,inactive
same,outcome,SKOV3,inactive
same,outcome,Tov-21-G,inactive
same,outcome,Tov112D,inactive
same,"activity, negative = cell killing",[1]; [2],-1.61%
same,"activity, negative = cell killing",[1]; [3],-16.9%
same,"activity, negative = cell killing",[1]; [4],-28.4%
same,"activity, negative = cell killing",[1]; [5],-13.2%
OCCN1C[C@H](O)[C@@H](O)[C@H](O)[C@H]1CO,outcome,C33A,inactive
same,outcome,CAOV3,inactive
same,outcome,CASKI,inactive
same,outcome,Es-2,inactive
same,outcome,HeLa,inactive
same,outcome,Hek293T,inactive
same,outcome,JEG-3,inactive
same,Potency,OV90,inactive
same,outcome,PA-1,inactive
same,outcome,SKOV3,inactive
same,outcome,Tov-21-G,inactive
same,outcome,Tov112D,inactive
same,"activity, negative = cell killing",[1]; [2],-4.15%
same,"activity, negative = cell killing",[1]; [3],-2.64%
same,"activity, negative = cell killing",[1]; [4],-17.7%
same,"activity, negative = cell killing",[1]; [5],-28.1%
O=C(O)CCC(=O)O,outcome,C33A,inactive
same,outcome,CAOV3,inactive
same,outcome,CASKI,inactive
same,outcome,Es-2,inactive
same,outcome,HeLa,inactive
same,outcome,Hek293T,inactive
same,outcome,JEG-3,inactive
same,Potency,OV90,inactive
same,outcome,PA-1,inactive
same,outcome,SKOV3,inactive
same,outcome,Tov-21-G,inactive
same,outcome,Tov112D,inactive
same,"activity, negative = cell killing",[1]; [2],-11.8%
same,"activity, negative = cell killing",[1]; [3],-1.31%
same,"activity, negative = cell killing",[1]; [4],-19%
same,"activity, negative = cell killing",[1]; [5],36.7%
CC(=O)N(CC(O)CN(C(C)=O)c1c(I)c(C(=O)NCC(O)CO)c(I)c(C(=O)NCC(O)CO)c1I)c1c(I)c(C(=O)NCC(O)CO)c(I)c(C(=O)NCC(O)CO)c1I (stereo not drawn),outcome,C33A,inactive
same,outcome,CAOV3,inactive
same,outcome,CASKI,inactive
same,outcome,Es-2,inactive
same,outcome,HeLa,inactive
same,outcome,Hek293T,inactive
same,outcome,JEG-3,inactive
same,Potency,OV90,inactive
same,outcome,PA-1,inactive
same,outcome,SKOV3,inactive
same,outcome,Tov-21-G,inactive
same,outcome,Tov112D,inactive
same,"activity, negative = cell killing",[1]; [6],4.37%
same,"activity, negative = cell killing",[1]; [7],-1.18%
same,"activity, negative = cell killing",[1]; [8],15.1%
same,"activity, negative = cell killing",[1]; [9],-9.07%
O=C(O)c1cc(=O)c2ccccc2o1,outcome,C33A,inactive
same,outcome,CAOV3,inactive
same,outcome,CASKI,inactive
same,outcome,Es-2,inactive
same,outcome,HeLa,inactive
same,outcome,Hek293T,inactive
same,outcome,JEG-3,inactive
same,Potency,OV90,inactive
same,outcome,PA-1,inactive
same,outcome,SKOV3,inactive
same,outcome,Tov-21-G,inactive
same,outcome,Tov112D,inactive
same,"activity, negative = cell killing",[1]; [2],-4.66%
same,"activity, negative = cell killing",[1]; [3],-22.4%
same,"activity, negative = cell killing",[1]; [4],-22.8%
same,"activity, negative = cell killing",[1]; [5],-14.3%
same,outcome,astro,inactive
CN[C@@H]1[C@H](O)[C@H](NC)[C@H]2O[C@@]3(O)C(=O)C[C@@H](C)O[C@H]3O[C@@H]2[C@H]1O,outcome,C33A,inactive
same,outcome,CAOV3,inactive
same,outcome,CASKI,inactive
same,outcome,Es-2,inactive
same,outcome,HeLa,inactive
same,outcome,Hek293T,inactive
same,outcome,JEG-3,inactive
same,Potency,OV90,inactive
same,outcome,PA-1,inactive
same,outcome,SKOV3,inactive
same,outcome,Tov-21-G,inactive
same,outcome,Tov112D,inactive
same,"activity, negative = cell killing",[1]; [6],-1.47%
same,"activity, negative = cell killing",[1]; [7],-21.3%
same,"activity, negative = cell killing",[1]; [8],0.484%
same,"activity, negative = cell killing",[1]; [9],-6.42%
CCCNC(C)C(=O)Nc1c(C)csc1C(=O)OC (stereo not drawn),outcome,C33A,inactive
same,outcome,CAOV3,inactive
same,outcome,CASKI,inactive
same,outcome,Es-2,inactive
same,outcome,HeLa,inactive
same,outcome,Hek293T,inactive
same,outcome,JEG-3,inactive
same,Potency,OV90,inactive
same,outcome,PA-1,inactive
same,outcome,SKOV3,inactive
same,outcome,Tov-21-G,inactive
same,outcome,Tov112D,inactive
same,"activity, negative = cell killing",[1]; [6],8.39%
same,"activity, negative = cell killing",[1]; [7],-2.83%
same,"activity, negative = cell killing",[1]; [8],-13.6%
same,"activity, negative = cell killing",[1]; [9],-41.7%
CCOc1cc(NC(C)=O)ccc1C(=O)OC,outcome,C33A,inactive
same,outcome,CAOV3,inactive
same,outcome,CASKI,inactive
same,outcome,Es-2,inactive
same,outcome,HeLa,inactive
same,outcome,Hek293T,inactive
same,outcome,JEG-3,inactive
same,Potency,OV90,inactive
same,outcome,PA-1,inactive
same,outcome,SKOV3,inactive
same,outcome,Tov-21-G,inactive
same,outcome,Tov112D,inactive
same,"activity, negative = cell killing",[1]; [2],-7.75%
same,"activity, negative = cell killing",[1]; [3],-29.2%
same,"activity, negative = cell killing",[1]; [4],-29.3%
same,"activity, negative = cell killing",[1]; [5],2.82%
same,outcome,astro,inactive
NC(N)=NCCN1CCCCCCC1,"activity change, negative = cytotoxicity",C33A,9.99% [at 0.462 µM]
same,"activity change, negative = cytotoxicity",CAOV3,-2.11% [at 0.462 µM]
same,"activity change, negative = cytotoxicity",CASKI,-2.55% [at 0.462 µM]
same,"activity change, negative = cytotoxicity",Es-2,-4.19% [at 0.462 µM]
same,"activity change, negative = cytotoxicity",HeLa,0.1% [at 0.462 µM]
same,"activity change, negative = cytotoxicity",Hek293T,-4.03% [at 0.462 µM]
same,"activity change, negative = cytotoxicity",JEG-3,-3.39% [at 0.462 µM]
same,"activity change, negative = cytotoxicity",OV90,-3.97% [at 0.462 µM]
same,"activity change, negative = cytotoxicity",PA-1,8.5% [at 0.462 µM]
same,"activity change, negative = cytotoxicity",SKOV3,6.07% [at 0.462 µM]
same,"activity change, negative = cytotoxicity",Tov-21-G,1.66% [at 0.462 µM]
same,"activity change, negative = cytotoxicity",Tov112D,3.26% [at 0.462 µM]
same,"activity, negative = cell killing",[1]; [6],-8.56%
same,"activity, negative = cell killing",[1]; [7],-5.86%
same,"activity, negative = cell killing",[1]; [8],12.5%
same,"activity, negative = cell killing",[1]; [9],-16.2%
NC(=O)NC1NC(=O)NC1=O (stereo not drawn),outcome,C33A,inactive
same,outcome,CAOV3,inactive
same,outcome,CASKI,inactive
same,outcome,Es-2,inactive
same,outcome,HeLa,inactive
same,outcome,Hek293T,inactive
same,outcome,JEG-3,inactive
same,Potency,OV90,inactive
same,outcome,PA-1,inactive
same,outcome,SKOV3,inactive
same,outcome,Tov-21-G,inactive
same,outcome,Tov112D,inactive
same,"activity, negative = cell killing",[1]; [6],1.99%
same,"activity, negative = cell killing",[1]; [7],4.84%
same,"activity, negative = cell killing",[1]; [8],-17.3%
same,"activity, negative = cell killing",[1]; [9],-7.96%
Nc1ccc(C(=O)Oc2ccccc2)c(O)c1,outcome,C33A,inactive
same,outcome,CAOV3,inactive
same,outcome,CASKI,inactive
same,outcome,Es-2,inactive
same,outcome,HeLa,inactive
same,outcome,Hek293T,inactive
same,outcome,JEG-3,inactive
same,Potency,OV90,inactive
same,outcome,PA-1,inactive
same,outcome,SKOV3,inactive
same,outcome,Tov-21-G,inactive
same,outcome,Tov112D,inactive
same,"activity, negative = cell killing",[1]; [5],-12.2%
same,Potency,[1]; tumour line A,11.2 µM (active)
COC(=O)N/N=C/c1c[n+]([O-])c2ccccc2[n+]1[O-],outcome,C33A,inactive
same,outcome,CAOV3,inactive
same,outcome,CASKI,inactive
same,outcome,Es-2,inactive
same,outcome,HeLa,inactive
same,outcome,Hek293T,inactive
same,outcome,JEG-3,inactive
same,Potency,OV90,inactive
same,outcome,PA-1,inactive
same,outcome,SKOV3,inactive
same,outcome,Tov-21-G,inactive
same,outcome,Tov112D,inactive
same,"activity, negative = cell killing",[1]; [2],3.32%
same,"activity, negative = cell killing",[1]; [3],-10.1%
same,"activity, negative = cell killing",[1]; [4],-9.78%
same,"activity, negative = cell killing",[1]; [5],2.7%
Cn1cc(C(=O)[C@@H]2CCc3nc[nH]c3C2)c2ccccc21,outcome,C33A,inactive
same,outcome,CAOV3,inactive
same,outcome,CASKI,inactive
same,outcome,Es-2,inactive
same,outcome,HeLa,inactive
same,outcome,Hek293T,inactive
same,outcome,JEG-3,inactive
same,Potency,OV90,inactive
same,outcome,PA-1,inactive
same,outcome,SKOV3,inactive
same,outcome,Tov-21-G,inactive
same,outcome,Tov112D,inactive
CN(C/C=C/C#CC(C)(C)C)Cc1cccc2ccccc12,outcome,C33A,inactive
same,outcome,CAOV3,inactive
same,outcome,CASKI,inactive
same,outcome,Es-2,inactive
same,outcome,HeLa,inactive
same,outcome,Hek293T,inactive
same,outcome,JEG-3,inactive
same,Potency,OV90,inactive
same,outcome,PA-1,inactive
same,outcome,SKOV3,inactive
same,outcome,Tov-21-G,inactive
same,outcome,Tov112D,inactive
same,"activity, negative = cell killing",[1]; [5],-0.19%
same,Potency,[1]; tumour line A,20 µM (active)
